Bioassay records (PubChem)
Only some compounds are listed: those with a hit (about 3.2% of all), similar ones and a draw of the others.
rCAG RNA binder = molecules binding r(CAG) RNA repeats; actives 1.3% (n = 370,000); inhibition, % at 3 µM; AID 651821; r(CAG) RNA repeat, TO-PRO-1 dye displacement fluorescence;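 active = inhibition above the plate cutoff, the mean of all test compounds on that plate plus 3 SD, cut at about 35% in these data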;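 note: 0% = DMSO alone and 100% = 100 µM mitoxantrone as full dye displacement; higher means more dye released from RNA so lower well fluorescence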
PG9 binder = small molecules binding HIV-1 gp120 antibody PG9. TR-FRET gp120-PG9 antibody binding. inhibition, % at 6.7 µM. actives 0.43% (n = 360,000). AID 624416; in the data active = inhibition above about 8.5%
HGIII-sPLA2 inh = Blocks human group III sPLA2 activity; QFRET BODIPY PC-A2 liposome hydrolysis, fluorescence; inhibition, % at 12.2 µM; Q9NZ20; actives 0.56% (n = 370,000);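 active = inhibition above mean plus 3 SD of compounds lying within the high and low control bounds, cut at about 19% in these data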;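 note: 0% = median of test compound wells and 100% = no enzyme DMSO wells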
Target sequence (Q9NZ20 whole entry, looked up): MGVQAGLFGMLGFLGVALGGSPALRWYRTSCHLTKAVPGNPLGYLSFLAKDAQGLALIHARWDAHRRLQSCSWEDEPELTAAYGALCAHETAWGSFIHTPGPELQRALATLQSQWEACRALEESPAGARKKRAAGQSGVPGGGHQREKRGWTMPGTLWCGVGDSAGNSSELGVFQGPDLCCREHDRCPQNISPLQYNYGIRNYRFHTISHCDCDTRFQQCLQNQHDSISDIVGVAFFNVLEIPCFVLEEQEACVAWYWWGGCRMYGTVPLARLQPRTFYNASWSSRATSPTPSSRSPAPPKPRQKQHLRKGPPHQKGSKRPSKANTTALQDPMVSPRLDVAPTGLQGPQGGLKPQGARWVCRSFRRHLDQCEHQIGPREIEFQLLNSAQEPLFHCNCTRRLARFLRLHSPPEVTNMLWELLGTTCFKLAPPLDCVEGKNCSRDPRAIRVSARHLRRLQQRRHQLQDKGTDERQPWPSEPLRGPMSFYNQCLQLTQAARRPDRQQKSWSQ
bovine MsrA act = activates bovine MsrA enzyme | purified bovine MsrA, absorbance read-out | activation, % at 10.6 µM | actives 0.3% (n = 360,000) | AID 602163; in the data active = activation above about 7.5%;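 note: 0% = vehicle and 100% = reference activator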
MsrA inhibitor = inhibits bovine methionine sulfoxide reductase A; purified bovine MsrA, absorbance read-out; inhibition, % at 15.5 µM; actives 0.75% (n = 360,000); AID 651718; in the data active = inhibition above about 4.5%;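 note: 0% = vehicle wells with enzyme and 100% = reference inhibitor wells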
rCAG binder conf = r(CAG) RNA repeat binding, confirmation; inhibition, % at 3 µM; actives 70% (n = 4,300); TO-PRO-1 dye displacement fluorescence; shares compounds with rCAG RNA binder;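 active = inhibition above a per-plate cutoff, the mean inhibition of sample wells plus 3 SD, cut at about 35% in these data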;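 note: loss of TO-PRO-1 fluorescence as compound displaces dye from 1x1 AA loop RNA; 0% = DMSO only wells and 100% = 100 µM mitoxantrone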
dCAG dye counter = DNA CAG dye complex inhibition counter-screen; shares compounds with rCAG RNA binder; d(CAG) DNA oligo TO-PRO-1 dye displacement, fluorescence; inhibition, % at 3 µM; actives 94% (n = 4,300); AID 652068;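 active = inhibition above its plate's cutoff, the mean test-well inhibition plus 3 SD, cut at about 4.8% in these data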;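 note: 0% = DNA dye mix with DMSO and 100% = 100 µM mitoxantrone; hits displace the dye from DNA and so lower well fluorescence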
Starred values were filed as active, the others as inactive; . = not tested or not shown.

SMILES | rCAG RNA binder | PG9 binder | HGIII-sPLA2 inh | bovine MsrA act | MsrA inhibitor | rCAG binder conf | dCAG dye counter
O=C(NN=Cc1ccccc1O)C(O)(c1ccccc1)c1ccccc1 | 6 | 0 | -1 | 0 | 0 | . | .
O=S1(=O)c2c(cccc2N2CCC[C@H]2CO)OCCCN1C1CC1 | 3 | . | 4 | . | . | . | .
O=C(NCc1ccccn1)C1Nc2ccc(OC(F)(F)F)cc2C2C=CCC12 (stereo not given) | 37* | 1 | 5 | -10 | 0 | 2 | 2
C[C@H]1COC2=C1C(=O)C(=O)c1c2ccc2c1CCCC2(C)C | . | . | . | -11 | . | . | .
Cc1ccc(Nc2nnc(SC/C(O)=C(\C#N)c3nc4ccccc4[nH]3)s2)c(C)c1 | 39* | 0 | -6 | 1 | 3 | 41* | 16*
COc1ccc2[nH]c3c(c2c1)CCN[C@]31C(=O)N(Cc2ccccc2)c2ccccc21 | 7 | . | -9 | . | . | . | .
COc1ccc(C(=O)Nc2nnc(S(=O)(=O)N(C)Cc3ccc(F)cc3)s2)cc1OC | 26 | 1 | 2 | -4 | 0 | . | .
CN(c1ccccc1)S(=O)(=O)c1nnc(NC(=O)c2ccco2)s1 | 15 | 0 | 1 | -4 | 4 | . | .
Nc1nn2c(-c3ccccc3)cc(=O)[nH]c2c1N=Nc1ccc(O)cc1 | 19 | -8 | -6 | -2 | 0 | . | .
COc1ccc(NC(=O)CSc2sc3c(O)cc(=O)[nH]c3c2C#N)c(OC)c1 | 63* | 1 | 2 | -5 | 2 | 27 | 13*
Cc1ccc(/C=C2/SC(=S)N(c3ccc(S(=O)(=O)Nc4nccs4)cc3)C2=O)cc1 | 42* | 0 | -11 | -12 | 1 | 82* | 49*
O=C(N/N=C/c1sc(N2CCOCC2)nc1-c1ccccc1)c1cccc(S(=O)(=O)N2CCOCC2)c1 | 20 | -5 | 3 | 2 | 3 | . | .
COC(=O)[C@]12C[C@H](CC(=O)N3CCN(C(=O)C4CC4)CC3)C(=O)N(Cc3ccc4c(c3)OCO4)C1=C[C@H](C(C)C)O[C@@H]2C1CC1 | 0 | . | -7 | . | . | . | .
Cc1cc(Cl)ccc1OC(C)C(=O)Nc1ccc(C(=O)Nc2ccccc2C(=O)O)cc1 (stereo not given) | 77* | -1 | -48 | -6 | -1 | 87* | 62*
O=C(NCC1CCCO1)c1sc(=S)n2c1[nH]c(=O)c1ccc(C(=O)N3CCCCC3)cc12 (stereo not given) | 81* | -2 | -10 | -8 | 1 | 84* | 40*
O=C1c2ccccc2C(=O)C1c1ccc(Br)cc1 | 1 | 0 | -5 | 0 | 0 | . | .
COc1cc(/C=C2/C(=O)NN(c3cccc(Cl)c3)C2=O)cc(OC)c1O | 50* | -16 | -13 | -4 | 1 | 14 | 6.8*
COc1ccc(-c2cc(=O)oc3c(C)c(OCc4nn[nH]n4)ccc23)cc1 | 39* | -1 | -18 | -5 | 2 | 23 | 5.7*
Cc1[nH]c2ccccc2c1-c1csc(N)n1 | 18 | -1 | 2 | -7 | 0 | . | .
NS(=O)(=O)c1ccc(Nc2nc3ccccc3nc2NS(=O)(=O)c2cccc([N+](=O)[O-])c2)cc1 | 94* | -1 | -103 | -7 | 4 | 88* | 62*
CC(C)[C@@H]1OC(=O)[C@@H]2CCCN2C(=O)[C@H](C)OC(=O)[C@H](C)[C@@H](C(C)C)NC(=O)[C@@H]2CCCN2C(=O)[C@H]([C@H](C)Cc2ccccc2)NC(=O)[C@@H]2CCCN2C(=O)[C@@H](C(C)C)N(C)C1=O | . | . | -7 | . | . | . | .
CC12CCC(C/C1=N\N=C1\NC(=O)/C(=C\c3cccc(Br)c3)S1)C2(C)C (stereo not given) | 50* | -1 | -3 | 7 | 1 | 60* | 28*
CCOC(=O)c1sc(N2C(=O)C(O)=C(C(=O)c3ccc(C)o3)C2c2cccc([N+](=O)[O-])c2)nc1C (stereo not given) | 55* | 0 | -6 | -4 | 1 | 78* | 42*
CCCSc1nsc(NC(=O)Nc2ccc(F)cc2F)n1 | 14 | -2 | -6 | 1 | 0 | . | .
Cc1ccc(S(=O)(=O)NC(=O)C2(C)CCN2C(=O)CC2CCCC2)cc1 (stereo not given) | 5 | 1 | 10 | -1 | 2 | . | .
SMILES | rCAG RNA binder | PG9 binder | HGIII-sPLA2 inh | bovine MsrA act | MsrA inhibitor | rCAG binder conf | dCAG dye counter
CCCCNC(=O)CSc1nc2c(sc(=S)n2-c2cc(Cl)ccc2OC)c(=O)[nH]1 | 44* | -2 | -10 | -5 | 2 | 43* | 12*
COCCN1Cc2cc(C(=O)OC)c3c(c2C1=O)c1cc(OC)ccc1n3C(=O)c1ccccc1 | 8 | 0 | 1 | . | 2 | . | .
COc1cccc2sc(Nc3nc(-c4ccncc4)cs3)nc12 | 38* | -3 | -25 | -3 | 3 | 21 | 14*
COC(=O)Cc1ccc(NC(=O)c2ccc(Br)o2)cc1 | 0 | 1 | -2 | 1 | 0 | . | .
CCc1ccc([C@H]2C(C(=O)O)=C[C@@H](CC)N2S(=O)(=O)c2ccc(C)cc2)cc1 | 21 | -4 | -1 | -2 | 1 | . | .
O=C(Nc1ccc(S(=O)(=O)Nc2cnc3ccccc3n2)cc1)c1ccc(Cl)cc1Cl | 66* | 2 | -47 | 0 | 2 | 48* | 15*
O=C(CCN1C(=O)/C(=C\C=C\c2ccccc2)SC1=S)Nc1ccccc1C(=O)O | 42* | -1 | -9 | -10 | 0 | 88* | 57*
CCNc1ccccc(C(=O)/C=C/c2ccc3c(c2)OCO3)c1=O | 34 | 0 | -5 | -2 | 2 | . | .
Cc1noc(NS(=O)(=O)c2ccc(N/C=C/C(=O)c3ccc(F)cc3)cc2)c1C | 14 | 1 | -10 | -7 | 3 | . | .
Cc1ccc(N2C(=O)/C(=C/c3ccco3)SC2=S)cc1 | 44* | -2 | 7 | -6 | -1 | 10 | 5.7*
C[C@H]1C(=O)N2[C@@H](C[C@]3(c4c[nH]c5ccccc45)c4ccccc4N(S(=O)(=O)c4ccccc4)[C@H]23)C(=O)N1C | . | . | -17 | . | . | . | .
COc1ccc(NC(=O)Nc2nc(C(N)C3CCCCC3)cs2)cc1 (stereo not given) | 40* | 0 | 6 | 1 | 0 | 25 | 4.6*
CN1C(=O)c2cc(NS(=O)(=O)c3ccc(F)cc3)ccc2OC[C@H]2O[C@@H](CC(=O)NCC(F)(F)F)CC[C@@H]21 | 1 | . | -40 | . | . | . | .
Cc1ccc2[nH]c(=O)c(CN(CCc3ccccc3)C(c3nnnn3Cc3ccco3)C(C)C)cc2c1 (stereo not given) | 37* | 1 | -4 | 0 | 2 | 12 | 8.1*
COC(=O)c1ccc(/C=N/NC(=O)c2ccc3nc[nH]c3c2)cc1 | 2 | -2 | -1 | -5 | 1 | . | .
Cc1ccc(Cn2nnc3c2-c2ccccc2S(=O)(=O)N(C2CC2)C3)cc1 | 0 | . | -1 | . | . | . | .
Cc1ccc([C@H]2C(C(=O)O)=CC[C@@H](c3ccc(Cl)cc3)N2S(=O)(=O)c2ccccc2C)cc1 | . | . | . | -2 | . | . | .
Nc1ccc(NC(=O)c2ccc(C(=O)Nc3ccc(N)cc3)cc2)cc1 | 3 | -2 | 10 | -2 | 1 | . | .
Cc1c(C)n(Cc2ccccc2)c2ccc(C(=O)O)cc12 | 3 | 2 | 2 | -3 | 1 | . | .
